{
  "source": "PubChem BioAssay (EPA / NIEHS)",
  "note": "Several values for one entry are separate records, joined by “and”; a condition that tells them apart may be missing. Equal entries are not always repeated. Where a structure was tested more than once in an assay, its records may differ in their call. Activity calls are given as the source filed them. Rule for the calls: active = hit-call score of the fitted dose curve at least 0.9, where 1 is the maximum; inactive = score below 0.9.",
  "data": [
    {"read-out": "Matrix Metallopeptidase 1 (MMP1), MMP1 (gene 4312)", "experiment": "BSK_BE3C_MMP1: BioMAP Diversity Plus: BE3C Assay for Matrix Metallopeptidase 1 (MMP1) Biomarker Activity (AID 2283024)", "details": "primary human bronchial epithelial cells; actives raise or lower the signal", "procedure": "BSK_BE3C is a cell-based, multiplexed-readout assay that uses bronchial epithelial cell, a human lung primary cell, with measurements taken at 24 hours after chemical dosing in a 96-well plate.BSK_BE3C_MMP1 is an assay component measured in the BSK_BE3C assay. It measures MMP-1 antibody related to regulation of gene expression using ELISA technology.Data from the assay component BSK_BE3C_MMP1 was analyzed into 1 assay endpoint. This assay endpoint, BSK_BE3C_MMP1, was analyzed with bidirectional fitting relative to DMSO as the negative control and baseline of activity. Using a type of binding reporter, gain or loss-of-signal activity can be used to understand changes in the signaling as they relate to the gene MMP1. Furthermore, this assay endpoint can be referred to as a primary readout, because this assay has produced multiple assay endpoints where this one serves a signaling function. To generalize the intended target to other relatable targets, this assay endpoint is annotated to the protease intended target family, where the subfamily is matrix metalloproteinase.\nThe levels of cell surface (or secreted, indicated by the prefix \"s\") biomarker endpoints were measured by ELISA. Overt cytotoxicity to cells in confluent adherent cultures (all systems other than the BT system) was assessed by measuring total protein levels using sulforhodamine B (SRB) staining in parallel cultures at the time of biomarker measurements, indicated as SRB endpoints. For proliferation assays for adherent cell types, individual cell types are cultured at sub-confluence and relative cell numbers quantified by SRB staining at time points optimized for each system (48 h: 3C and CASM3C systems; 72 h: BT and HDF3CGF systems; 96 h: SAg system). SRB was performed by staining cells with 0.1% SRB after fixation with 10% TCA and reading wells at 560 nm.Viability and proliferation of PBMC (T cells) was quantified by Alamar Blue reduction for the SAg and BT systems. For PBMC viability (referred to as PBMC Cytotoxicity within the assay endpoint names), cells were plated (75,000/well in a 96-well plate) and then chemical samples added for 1 h before addition of activators, SEB and TSST-1 (20 ng/mL final concentration each). Cells were incubated for 90 h. Then, Alamar Blue (20 uL/well) (Invitrogen, Cat DAL1100) was added for 6 h, and the plates were read with a fluorescence microplate reader at 546/580 nm (excitation/emission). For PBMC proliferation, cells were plated and activated as above but incubated for only 16 h prior to addition of Alamar Blue. Plates were read after 6 h.", "values": [
      {"smiles": "O=C(O)C(F)(F)C(F)(F)C(F)(F)C(F)(F)C(F)(F)C(F)(F)C(F)(F)C(F)(F)C(F)(F)F", "outcome": "inactive", "AC50": "32.4 µM (active)"},
      {"smiles": "NS(=O)(=O)C(F)(F)C(F)(F)C(F)(F)C(F)(F)C(F)(F)C(F)(F)C(F)(F)C(F)(F)F", "AC50": "13.4 µM (active) and 7.12 µM (active) and 7.29 µM (active)"},
      {"smiles": "Oc1ccc(Cl)cc1Cl", "outcome": "inactive"},
      {"smiles": "Clc1ccc(C(Cl)(Cl)Cl)cc1", "outcome": "inactive"},
      {"smiles": "CC(C)(c1ccccc1)c1ccc(O)cc1", "outcome": "inactive"},
      {"smiles": "CN(C)c1nc(=O)n(C2CCCCC2)c(=O)n1C", "outcome": "inactive"},
      {"smiles": "CCOP(=S)(OCC)SCSC(C)(C)C", "outcome": "inactive"},
      {"smiles": "CC#Cc1cc(C)nc(Nc2ccccc2)n1", "outcome": "inactive"},
      {"smiles": "Cc1ccc(O)c(C)c1", "outcome": "inactive"},
      {"smiles": "CCC(C)c1cc([N+](=O)[O-])cc([N+](=O)[O-])c1O", "note": "(stereo not given)", "outcome": "inactive"},
      {"smiles": "O=C(O)C(F)(F)C(F)(F)C(F)(F)C(F)(F)C(F)(F)C(F)(F)C(F)(F)C(F)(F)F", "outcome": "inactive", "AC50": "52.4 µM (active) and 50.9 µM (active)"},
      {"smiles": "c1ccc(-c2ccccc2)cc1", "outcome": "inactive"},
      {"smiles": "CCC(C)(CC)c1cc(NC(=O)c2c(OC)cccc2OC)on1", "outcome": "inactive"},
      {"smiles": "Oc1ccc(C(c2ccc(O)cc2)(C(F)(F)F)C(F)(F)F)cc1", "AC50": "34 µM (active)"},
      {"smiles": "COS(=O)(=O)OC", "outcome": "inactive"},
      {"smiles": "Nc1ccc(-c2ccc(N)cc2)cc1", "outcome": "inactive"},
      {"smiles": "CO/C=C(/C(=O)OC)c1ccccc1COc1cccc(C(F)(F)F)n1", "outcome": "inactive"},
      {"smiles": "O=C(NC(=O)c1c(F)cccc1F)Nc1cc(Cl)c(OC(F)(F)C(F)F)c(Cl)c1", "outcome": "inactive"},
      {"smiles": "ClC(Cl)=C(c1ccc(Cl)cc1)c1ccc(Cl)cc1", "AC50": "25.2 µM (active)"},
      {"smiles": "C[C@]12CCC(=O)C=C1CC[C@@H]1[C@@H]2CC[C@]2(C)C(=O)CC[C@@H]12", "outcome": "inactive"},
      {"smiles": "O=C(O)C(F)(F)C(F)(F)C(F)(F)C(F)(F)C(F)(F)F", "outcome": "inactive"},
      {"smiles": "CCCN(CCC)N=O", "outcome": "inactive"},
      {"smiles": "CCNc1nc(NC(C)C)nc(SC)n1", "outcome": "inactive"},
      {"smiles": "Cc1cccc([N+](=O)[O-])c1", "outcome": "inactive"},
      {"smiles": "O=C(NC(=O)c1cc(F)c(F)cc1Cl)Nc1cc(F)ccc1N1CCC(C(=O)O)CC1", "outcome": "inactive"},
      {"smiles": "c1cc2ccc3cccc4ccc(c1)c2c34", "outcome": "inactive"},
      {"smiles": "O=C(N[C@H]1CN2CCC1CC2)c1cc2ccoc2cn1", "outcome": "inactive"},
      {"smiles": "O=NN(c1ccccc1)c1ccccc1", "outcome": "inactive"},
      {"smiles": "Oc1c(Cl)c(Cl)c(Cl)c(Cl)c1Cl", "AC50": "26.1 µM (active)", "outcome": "inactive"},
      {"smiles": "CCCCCCCCOC(=O)c1ccccc1C(=O)OCCCCCCCC", "outcome": "inactive"},
      {"smiles": "C1CC2OC2CC1C1CO1", "note": "(stereo not given)", "outcome": "inactive"},
      {"smiles": "CCCCCCCCCC[N+](C)(C)CCCCCCCCCC", "AC50": "4.95 µM (active)"},
      {"smiles": "CC(C)(O)C(=O)Nc1ccc([N+](=O)[O-])c(C(F)(F)F)c1", "outcome": "inactive"},
      {"smiles": "O=S(=O)(O)C(F)(F)C(F)(F)C(F)(F)C(F)(F)C(F)(F)C(F)(F)F", "outcome": "inactive", "AC50": "44.3 µM (active) and 37.7 µM (active)"},
      {"smiles": "CCCCCCCCCc1ccc(O)cc1", "AC50": "16.7 µM (active)"},
      {"smiles": "Cc1ccccc1[N+](=O)[O-]", "outcome": "inactive"}
    ]}
  ]
}
